In PubChem BioAssay AID743455 (The Scripps Research Institute Molecular Screening Center, 2014) one finds IC50 data, which are given here for 13 molecules.

The other results are listed elsewhere or left out. The source made the active and inactive calls.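 How the source made its calls: active means IC50 at or below 10 µM; inactive means IC50 above 10 µM.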

This experiment can be described thus: BODIPY product fluorescence quenching artefacts – biochemical, QFRET, 535nm, artefact control for HGIII-sPLA2 inhibitor project, dose response (AID 743455). To be noted: BODIPY FL product fluorescence interference, cell-free.
On to `COc1ccc2c(c1)c(=Cc1ccc(N(C)C)cc1)c1cc(-c3ccccc3)[n+](C)n12`, for which the IC50 (commonly the midpoint of a concentration-inhibition curve) was > 122 µM (inactive).

`Cc1ccc2sc(NNC(=O)c3ccc4c(c3)OCCO4)nc2c1C`: the IC50 is > 122 µM (inactive).

Take `Cc1cccc(-n2cnc(C(=O)NNC(=S)Nc3ccccc3)c2)n1`: the IC50 was > 122 µM (inactive).

Turning to `COc1ccc(C(=O)NC(=S)NNC(=O)c2c(-c3ccccc3)noc2C)cc1`, the IC50 is > 122 µM (inactive).

On to `O=C(N/N=C/c1cc(Cl)cc([N+](=O)[O-])c1O)C(O)(c1ccccc1)c1ccccc1`, for which the IC50 is > 122 µM (inactive).

With `COc1ccc(Cl)cc1C(=O)NNC(=S)NC1CCCC1`, the IC50 was > 122 µM (inactive).

`O=C1C(=O)N(Cc2ccc(-c3ccsc3)cc2)c2ccc(OC(F)(F)F)cc21`: the IC50 is > 122 µM (inactive).

For the molecule `C/C(=N\NC(=S)Nc1ccc(C)cc1)c1cc2ccccc2o1`, the IC50 was > 122 µM (inactive).

`O=C(NNC(=S)Nc1ccc(Br)cc1Cl)c1ccco1`: the IC50 was > 122 µM (inactive).

For the molecule `CC(C)CC(=O)NC(=S)NNC(=O)c1cccc([N+](=O)[O-])c1`, the IC50 is > 122 µM (inactive).

For `O=C(NNC(=S)Nc1ccc(F)cc1)[C@H]1C[C@@H]1c1ccccc1`, the IC50 was > 122 µM (inactive).

For the molecule `Cn1cc(Cl)c(C(=O)NNC(=S)Nc2cccc(Cl)c2)n1`, the IC50 is > 122 µM (inactive).

As for `O=C(NNC(=S)NC1CCCCC1)c1ccccc1Cl`, the IC50 was > 122 µM (inactive).
